Assay outcomes from PubChem.
HCV inhibitor – blocks hepatitis C virus; Huh7.5.1 HCVcc-Cre infection, luciferase reporter, 44 h; Potency, µM (top dose mostly 41.8 µM), without a hit: at the top dose activity change, negative = inhibition, most hits filed as inhibitors; actives 3.4% (n = 340,000); AID 651820; note: potency is the fitted concentration of half-maximal effect; % is set by controls: 0 for no effect and ±100 for the full control effect
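Reporter virus HCVcc-Cre (~0.5 moi) infects cells exposed to compound; seeding density 1,000 cells/well with 4 h settling beforehand. Luminescence, 15 sec read, taken 44 h post-infection following a 15 min RT substrate incubation.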
Sm TGR inh – inhibitors of Schistosoma mansoni thioredoxin glutathione reductase. Q962Y6. purified TGR, DTNB reduction, TNB absorbance 405 nm. Potency, µM (titrated, usually from 114 µM), for inactives: at the highest dose activity change, negative = inhibition, most hits filed as inhibitors. actives 3% (n = 360,000). AID 485364; note: potency is the fitted concentration of half-maximal effect; % is set by controls: 0 for no effect and ±100 for the full control effect; nearly all actives have a fitted effect of over 60% in size
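First, TGR (20 nM dispensed) and NADPH were mixed with compound. Second, a 15 min room-temperature incubation followed. Third, further NADPH and then DTNB were added to start the reaction. Finally, TNB absorbance was monitored kinetically.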
HCMV inh – blocks human cytomegalovirus replication; AID 1259415; actives 4.5% (n = 410,000); HFF cells, HCMV-luciferase reporter, 72 h; hits give low values; activity change, negative = inhibition, % at 57.5 µM; in the data active = activity change below about -60%; inconclusive = no clear call, values can overlap the other calls; inactive = above about -39%; note: % is set by controls: 0 for no effect and ±100 for the full control effect
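Inhibition of viral replication was scored as loss of reporter luminescence in HFFs infected with HCMV-luciferase (MOI 1 PFU/cell) for 72 h; compounds tested at 2 doses, normalized to buffer and Salinomycin controls.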
Pf growth 96h – P. falciparum growth inhibition at 96 hours. P. falciparum luciferase reporter growth, 96 h. Potency, µM (titrated, usually from 28.7 µM), for inactives: at the top dose activity change, negative = inhibition, most hits filed as inhibitors. actives 6.9% (n = 320,000). AID 504834; note: potency is the fitted concentration of half-maximal effect; % is set by controls: 0 for no effect and ±100 for the full control effect
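Erythrocytes infected with luciferase-expressing P. falciparum were dispensed at 2% hematocrit and 0.05% parasitemia (final), then incubated with compounds 96 hours at 37 C in 5% CO2. Luminescence after detection reagent addition reported growth.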
Pf growth 48h – inhibits P. falciparum growth in the first generation, 48 h; P. falciparum luciferase growth in erythrocytes, 48 h; AID 504832; actives 5.9% (n = 310,000); Potency, µM (highest dose often 28.7 µM), inactives show at the highest dose activity change, negative = inhibition, usual class: inhibitors; note: potency is the fitted concentration of half-maximal effect; % is set by controls: 0 for no effect and ±100 for the full control effect
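Cell-based growth assay: transgenic P. falciparum expressing firefly luciferase, cultured in red cells within RPMI 1640 containing 0.5% w/v Albumax, 24 mM bicarbonate and gentamycin. A drop in luciferase activity indicates inhibition.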
SARS PLpro yeast – blocks SARS-CoV papain-like protease in a yeast assay; S. cerevisiae expressing SARS-CoV PLpro, growth rescue; Potency, µM (titrated, usually from 32.9 µM), for the others: top-dose activity, positive = growth rescue, actives largely listed as activators; actives 0.19% (n = 330,000); AID 485353; calls by dose curve; note: potency is the fitted concentration of half-maximal effect; 0% is about no effect; nearly all actives have a fitted effect of over 55% in size
* = called active by the depositor; ? = inconclusive; . = no result shown; + = active, no number; ! = a repeat was not active; [ ] = remark or other dose. In the library only some 15% were active in any assay of this set; here they are far more common. Unless noted, calls come from the whole dose curve; as a rule, active = well fitted curve in the direction sought with a large enough effect; inconclusive = small, poorly fitted or top-dose-only effect, or another doubt; inactive = no such curve, though single readings can be large; an effect the other way counts as inactive or inconclusive.

SMILES | HCV inhibitor | Sm TGR inh | HCMV inh | Pf growth 96h | Pf growth 48h | SARS PLpro yeast
Cc1cccc2sc(N(CCCN(C)C)C(=O)CCc3ccccc3)nc12 | 10µM* | -9.7% | -71.6* | 1.85µM* | ? | -25.3%
COc1cc(Cl)c(C)cc1NC(=O)CN1CCN(C(=O)C2CC2)CC1 | ? | -4.5% | . | ? | ? | 3.9%
Fc1ccc2[nH]c3c(NCc4ccccc4)ncnc3c2c1 | 7.94µM* | 11.8% | -85.4* | 3.7µM* | 5.86µM* | -9.1%
O=c1[nH]cnc(O)c1C(c1ccc([N+](=O)[O-])cc1)c1c(O)nc[nH]c1=O | 19.6% | -6.7% | -6.7 | 0.2% | 29.5% | 6.1%
CC(C)CC(=O)N1CC=CC[C@@H](c2ccc(Cl)cc2)N(Cc2ccc(Cl)cc2)C(=O)[C@@H]1Cc1ccccc1 | -9.4%[8.37 µM] | . | -28.1 | . | . | .
CC(C)(C)C(=O)N1CCN(c2ccc(NC(=O)c3ccco3)cc2)CC1 | 10.6% | 10.5% | 20.1 | ? | -29.0% | -0.4%
O=C1C(=Cc2ccccc2[N+](=O)[O-])Cc2ccccc21 | . | . | -95.6* | . | . | .
CN1CCN(c2ccc(-c3cccc(NC(=O)COc4ccc(Cl)cc4Cl)c3)nn2)CC1 | 11.2µM* | 4.2% | -26.2 | -1.9% | -86.1% | .
CCc1ccc(OCCn2c(C3CC(=O)N(Cc4ccc(F)cc4)C3)nc3ccccc32)cc1 (stereo unspecified) | . | 2.8% | -105.2* | . | . | .
O=C(NCc1cccc(Br)c1)c1cnn(-c2ccc(F)cc2)c1-n1cccc1 | . | -12.6% | -23.0 | . | . | .
CN(c1ccccc1)c1ccc(/C=C/[N+](=O)[O-])cc1 | ? | -24.6% | -98.7* | 47.5% | ? | -93.2%
COc1ccc(S(=O)(=O)N2CCCCC2)cc1NC(=O)c1ccc(Cl)nc1 | -0.3% | -15.1% | 52.0 | ? | 14.7µM* | -2.4%
CCOc1cc(N2CCOCC2)c(OCC)cc1NC(=O)C(NC(=O)c1ccco1)C(C)C (stereo unspecified) | 1.6% | 6.4%[11.4 µM] | 59.6 | -2.1% | . | -4.2%
C[C@@H]1CN(C(=O)c2cc(COc3cccc(C(F)(F)F)c3)on2)C[C@H](C)O1 | -24.1% | -8.2% | 116.2 | 7.6% | ? | 1.6%
COc1ccc(NC(=O)c2cc(-c3ccc(C)c(C)c3O)n[nH]2)cc1Cl | 2.51µM* | -2.0% | -7.9 | ? | ? | -3.0%
CCCCN(CCCC)S(=O)(=O)c1ccc(NC(=O)Cc2cccs2)cc1 | ? | -16.1% | -6.8 | . | ? | 2.2%
O=C(NCc1ccccc1F)C1CCCN1S(=O)(=O)c1ccc(F)cc1 (stereo unspecified) | 28.5% | -0.4% | 57.4 | 9.6% | -11.3% | -0.1%
O=C(OCc1cn([C@@H]2CN(C(=O)C3CCCCC3)[C@@H](c3ccc(Cl)cc3)C[C@H]2O)nn1)c1ccccc1 | . | . | 38.1 | . | . | .
SC(COCc1ccccc1)CN1CCN(Cc2ccc3c(c2)OCO3)CC1 (stereo unspecified) | -25.6% | 1.9% | . | 8.28µM* | ? | -30.2%
Cc1ccc(CN2CCC(C(=O)Nc3ccc(Oc4cccnc4)cc3)CC2)cc1 | . | 5.5% | ? | -21.1% | 10.4µM* | -3.3%
Cn1nc(C(=O)OCc2ccc(Br)cc2F)c2ccccc2c1=O | ? | -4.7% | 74.5 | 29.9% | -2.9% | -0.3%
CCNC(=O)CC1C(=O)N(c2cccc(OC)c2)C(=O)N1Cc1ccc(OC)c(OC)c1 (stereo unspecified) | . | -7.9% | -0.4 | . | . | .
CCOc1ccc(N2C(=O)CC(N)C2=O)cc1 (stereo unspecified) | 5.01µM* | 3.55µM* | 27.5 | -6.2% | -10.8% | -118.6%
COc1cc(/C=N/n2nnnc2N)ccc1O | 12.5% | 11.2%[11.4 µM] | 56.5 | 13.1µM* | . | -5.7%
CCCCOCCCNC(=O)C[C@@H]1C[C@@]2(C(=O)OCC)CCCC=C2N(Cc2ccco2)C1=O | . | . | -3.7 | . | . | .
SMILES | HCV inhibitor | Sm TGR inh | HCMV inh | Pf growth 96h | Pf growth 48h | SARS PLpro yeast
Cn1nc(-c2ccc(C(=O)Nc3cccc(Cl)c3)cc2)c2ccccc2c1=O | -20.8% | -29.4% | -13.5 | 3.29µM* | . | 0.0%
COc1cc(CC(NC(C)=O)C(=O)NC2CCN(c3c(Cc4ccccc4)c(C)nc4ncnn34)CC2)cc(OC)c1 (stereo unspecified) | 10.7% | -7.2% | -9.4 | 29.9% | ? | -11.1%
COCCn1c(C)cc(C(=O)CSc2nc3ccccc3s2)c1C | 10µM* | -3.1% | -83.4* | 7.0% | 49.2% | 9.2%
Cc1ccc(C(=O)N(CC(=O)NC2CCCC2)c2ccc3c(c2)OCCO3)s1 | ? | -2.1% | -18.4 | 13.1µM* | -15.1% | 7.8%
O=c1c2sc3nc(N4CCOCC4)c4c(c3c2nnn1Cc1ccccc1)CCCC4 | -5.5% | -23.8% | -100.2* | ? | ? | 2.0%
Cc1ccc(S(=O)(=O)c2nc(-c3ccco3)oc2NCC2CCCO2)cc1 (stereo unspecified) | 4.0% | 8.91µM* | -25.6 | ? | -20.0% | 3.6%
CCOC(=O)c1cnc2c(Cl)c(Cl)ccc2c1NCCN1CCOCC1 | ? | 39.8µM*! | -12.3 | -1.8% | -0.6% | -1.6%
Cc1cc(Nc2nc3ccccc3nc2Cl)n(-c2ccccc2C)n1 | -7.8% | -3.3% | ? | 1.47µM* | 1.47µM* | -34.4%
CCc1ccc(/C=C/c2c[nH]c3ccccc23)[n+](CC)c1 | ? | -4.6% | -97.1* | 0.0738µM* | 0.208µM* | 3.2%
Cc1cccc(Cn2ncc(Cl)c(Cl)c2=O)c1 | 3.55µM* | 0.0% | -94.4* | 8.8% | 16.2% | -19.2%
CN1CCN(S(=O)(=O)c2ccc(NC(=O)c3ccccc3F)cc2)CC1 | 2.8% | 57.0% | 1.9 | -8.6% | ? | 1.5%
O=C(CCC(=O)c1cccs1)NCc1cccc(Cl)c1 | -1.6% | 11.2% | -12.5 | 21.5% | 8.9% | .
O=C(Nc1ccc(Cl)cc1)Nc1nnc(SCc2ccccc2)s1 | 2.8% | -6.2% | -35.0 | ? | 11.6% | -23.4%
CCOc1ccc(C2c3c(-c4ccc(C)cc4)n[nH]c3C(=O)N2c2ccc(Cl)cc2)cc1 (stereo unspecified) | . | 2.9% | -105.9* | . | . | .
COc1cc(NC(=O)Nc2ccccc2OC)c(OC)cc1NC(=O)CN1CCCCC1 | 2.24µM* | -22.3% | -26.2 | -22.8% | 6.57µM* | 0.3%
COc1ccc(NC(=O)c2c3c(nc4ccccc24)CCC3)cc1 | 6.6% | 10.6% | 5.8 | ? | ? | -13.9%
CC(C)CC(NS(=O)(=O)c1ccc2[nH]c(=O)c(=O)[nH]c2c1)C(=O)O (stereo unspecified) | 6.2% | ? | -32.5 | ? | 13.3% | 2.0%
CCOc1ccccc1C(=O)Nc1ccc(S(=O)(=O)N2CCN(C)CC2)cc1 | -23.6% | -10.3% | -15.3 | ? | -5.5% | 3.3%
CC(=O)NCCNc1nc2cc(-c3ccsc3)sc2c(=O)n1C | . | . | 35.4 | . | . | .
Cc1ccsc1C(=O)OCC(=O)N1CC(C)CC(C)C1 (stereo unspecified) | -6.6% | . | 24.9 | . | . | -2.2%
